In PubChem BioAssay AID1159580 (chemical genetic matrix, 2015):
Hit rate of the full screen: of about 5,500 compounds, about 2,000 (36%) were called active. About 18% were inconclusive and are not listed. The list shows a part of the results. Values without a mark were called inactive. No stated cut-off is given here; in the data, active means normalized growth mostly below about 0.91 (no sharp cut-off); inconclusive means no clear call, values can overlap the other calls; inactive means mostly above about 0.92.

Assay: chemical genetic growth profiling, strain panel (AID 1159580);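 further: tested at 20 µM; growth read once vehicle control cultures reached saturation at 30 °C; 1 = growth at the plate median or of vehicle wells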
Conditions: S. cerevisiae deletion strains, growth OD
[1] = locus YHR030C, strain SLT2, stronger effect = lower value
[2] = locus YHR079C, strain IRE1, stronger effect = lower value
[3] = locus YJL095W, strain BCK1, stronger effect = lower value
[4] = locus YJR066W, strain TOR1, stronger effect = lower value
[5] = locus YLR113W, strain HOG1, stronger effect = lower value
[6] = locus YNL183C, strain NPR1, stronger effect = lower value
[7] = locus YOR231W, strain MKK1, stronger effect = lower value
[8] = locus YPL256C, strain CLN2, stronger effect = lower value

Compound: CC(=O)OCC(=O)[C@@]1(O)CCC2C3CCC4=CC(=O)C=C[C@]4(C)[C@@]3(F)[C@@H](O)C[C@@]21C (stereo partly drawn)
- normalized growth [1]: 1.07
- normalized growth [2]: 1.07
- normalized growth [3]: 1.01
- normalized growth [4]: 1
- normalized growth [5]: 0.999
- normalized growth [6]: 0.993
- normalized growth [7]: 1.05
- normalized growth [8]: 1.06

Compound: O=C(/C=C/C(=O)Oc1ccccc1C(=O)O)Oc1ccccc1C(=O)O
- normalized growth (locus YAL021C, strain ccr4, stronger effect = lower value): 0.961
- normalized growth (locus YAL026C, strain drs2, stronger effect = lower value): 0.988
- normalized growth (locus YAL030W, strain snc1, stronger effect = lower value): 0.992
- normalized growth (locus YBL061C, strain skt5, stronger effect = lower value): 0.983
- normalized growth (locus YBR009C, strain hhf1, stronger effect = lower value): 0.991
- normalized growth (locus YBR023C, strain chs3, stronger effect = lower value): 0.994
- normalized growth (locus YBR171W, strain sec66, stronger effect = lower value): 0.962
- normalized growth (locus YBR231C, strain swc5, stronger effect = lower value): 0.984
- normalized growth (locus YBR279W, strain paf1, stronger effect = lower value): 0.978
- normalized growth (locus YCL011C, strain gbp2, stronger effect = lower value): 0.989
- normalized growth (locus YCL016C, strain dcc1, stronger effect = lower value): 0.971
- normalized growth (locus YCL061C, strain MRC1, stronger effect = lower value): 0.995
- normalized growth (locus YCL069W, strain vba3, stronger effect = lower value): 0.99
- normalized growth (locus YCR088W, strain abp1, stronger effect = lower value): 0.987
- normalized growth (locus YDL005C, strain med2, stronger effect = lower value): 0.976
- normalized growth (locus YDL040C, strain nat1, stronger effect = lower value): 0.992
- normalized growth (locus YDR001C, strain nth1, stronger effect = lower value): 0.972
- normalized growth (locus YDR069C, strain doa4, stronger effect = lower value): 0.98
- normalized growth (locus YDR137W, strain rgp1, stronger effect = lower value): 0.969
- normalized growth (locus YDR159W, strain sac3, stronger effect = lower value): 0.971
- normalized growth (locus YDR195W, strain ref2): 0.976
- normalized growth (locus YDR297W, strain sur2, stronger effect = lower value): 0.987
- normalized growth (locus YDR334W, strain swr1, stronger effect = lower value): 0.99
- normalized growth (locus YDR335W, strain msn5, stronger effect = lower value): 0.986
- normalized growth (locus YDR392W, strain spt3, stronger effect = lower value): 0.995
- normalized growth (locus YEL003W, strain gim4, stronger effect = lower value): 0.995
- normalized growth (locus YEL037C, strain rad23, stronger effect = lower value): 0.998
- normalized growth (locus YEL061C, strain CIN8 (second series), stronger effect = lower value): 0.981
- normalized growth (locus YER015W, strain faa2, stronger effect = lower value): 0.992
- normalized growth (locus YER016W, strain bim1, stronger effect = lower value): 0.971
- normalized growth (locus YER111C, strain swi4, stronger effect = lower value): 0.975
- normalized growth (locus YER155C, strain BEM2 (second series), stronger effect = lower value): 0.998
- normalized growth (locus YFR010W, strain ubp6, stronger effect = lower value): 0.991
- normalized growth (locus YGL167C, strain pmr1, stronger effect = lower value): 0.976
- normalized growth (locus YGL173C, strain kem1, stronger effect = lower value): 1
- normalized growth (locus YGL227W, strain vid30, stronger effect = lower value): 0.962
- normalized growth (locus YGL240W, strain doc1, stronger effect = lower value): 0.984
- normalized growth (locus YGL253W, strain hxk2, stronger effect = lower value): 0.995
- normalized growth (locus YHR013C, strain ard1, stronger effect = lower value): 0.984
- normalized growth (locus YHR027C, strain rpn1, stronger effect = lower value): 0.979
- normalized growth [1]: 1.01
- normalized growth [2]: 1.02
- normalized growth (locus YHR142W, strain chs7, stronger effect = lower value): 0.974
- normalized growth (locus YJL092W, strain hpr5, stronger effect = lower value): 0.989
- normalized growth (locus YJL095W, strain BCK1 (second series), stronger effect = lower value): 0.992
- normalized growth [3]: 1.02
- normalized growth (locus YJL115W, strain asf1, stronger effect = lower value): 0.968
- normalized growth (locus YJL129C, strain trk1, stronger effect = lower value): 0.964
- normalized growth (locus YJL154C, strain vps35, stronger effect = lower value): 0.996
- normalized growth (locus YJL164C, strain tpk1, stronger effect = lower value): 0.99
- normalized growth (locus YJL166W, strain qcr8, stronger effect = lower value): 0.997
- normalized growth [4]: 0.975
- normalized growth (locus YKL160W, strain elf1, stronger effect = lower value): 0.981
- normalized growth (locus YKR026C, strain gcn3, stronger effect = lower value): 0.968
- normalized growth (locus YKR091W, strain srl3, stronger effect = lower value): 0.978
- normalized growth (locus YLL001W, strain dnm1, stronger effect = lower value): 0.999
- normalized growth (locus YLL026W, stronger effect = lower value): 0.961
- normalized growth (locus YLL041C, strain sdh2, stronger effect = lower value): 0.987
- normalized growth (locus YLR027C, strain aat2, stronger effect = lower value): 0.985
- normalized growth [5]: 0.987
- normalized growth (locus YLR221C, strain rsa3, stronger effect = lower value): 1
- normalized growth (locus YLR258W, strain gsy2, stronger effect = lower value): 0.988
- normalized growth (locus YLR262C, strain YPT6 (second series), stronger effect = lower value): 0.996
- normalized growth (locus YLR320W, strain mms22, stronger effect = lower value): 1.01
- normalized growth (locus YLR342W, strain FKS1, stronger effect = lower value): 0.983
- normalized growth (locus YLR357W, strain rsc2, stronger effect = lower value): 0.987
- normalized growth (locus YLR370C, strain arc18, stronger effect = lower value): 0.994
- normalized growth (locus YLR384C, strain iki3, stronger effect = lower value): 0.976
- normalized growth (locus YML120C, strain ndi1, stronger effect = lower value): 0.974
- normalized growth (locus YMR058W, strain fet3, stronger effect = lower value): 0.984
- normalized growth (locus YMR125W, strain sto1, stronger effect = lower value): 0.967
- normalized growth (locus YMR129W, stronger effect = lower value): 0.973
- normalized growth (locus YMR205C, strain PFK2, stronger effect = lower value): 0.964
- normalized growth (locus YMR231W, strain pep5, stronger effect = lower value): 0.979
- normalized growth (locus YNL071W, strain lat1, stronger effect = lower value): 1
- normalized growth [6]: 0.976
- normalized growth (locus YNL209W, strain ssb2, stronger effect = lower value): 0.971
- normalized growth (locus YNL248C, strain rpa49, stronger effect = lower value): 0.985
- normalized growth (locus YNL322C, strain KRE1 (second series), stronger effect = lower value): 0.93
- normalized growth (locus YNR049C, strain mso1, stronger effect = lower value): 0.985
- normalized growth (locus YOR001W, strain rrp6, stronger effect = lower value): 1
- normalized growth (locus YOR070C, strain gyp1, stronger effect = lower value): 0.978
- normalized growth (locus YOR080W, strain dia2, stronger effect = lower value): 0.98
- normalized growth (locus YOR083W, strain WHI5, stronger effect = lower value): 0.935
- normalized growth (locus YOR106W, strain vam3, stronger effect = lower value): 0.953
- normalized growth [7]: 1.01
- normalized growth (locus YOR265W, strain rbl2, stronger effect = lower value): 0.979
- normalized growth (locus YOR270C, strain vph1, stronger effect = lower value): 1.02
- normalized growth (locus YOR290C, strain snf2, stronger effect = lower value): 0.98
- normalized growth (locus YPL051W, strain arl3, stronger effect = lower value): 0.984
- normalized growth (locus YPL078C, strain atp4, stronger effect = lower value): 0.984
- normalized growth (locus YPL106C, strain sse1, stronger effect = lower value): 0.973
- normalized growth (locus YPL240C, strain hsp82, stronger effect = lower value): 0.968
- normalized growth [8]: 1

Compound: CC(/C=C/c1ccccc1)=N/OC(=O)c1ccccc1Cl
- normalized growth (locus YAR019C, strain CDC15, stronger effect = lower value): 0.967
- normalized growth (locus YBL105C, strain PKC1, stronger effect = lower value): 0.97
- normalized growth (locus YBR135W, strain CKS1, stronger effect = lower value): 0.974
- normalized growth (locus YBR136W, strain MEC1, stronger effect = lower value): 0.969
- normalized growth (locus YBR160W, strain CDC28, stronger effect = lower value): 0.97
- normalized growth (locus YDL017W, strain CDC7, stronger effect = lower value): 0.976
- normalized growth (locus YDL028C, strain MPS1, stronger effect = lower value): 0.981
- normalized growth (locus YDL101C, strain DUN1, stronger effect = lower value): 0.976
- normalized growth (locus YDL108W, strain KIN28, stronger effect = lower value): 0.982
- normalized growth (locus YDL132W, strain cdc53, stronger effect = lower value): 0.978
- normalized growth (locus YDL214C, strain PRR2, stronger effect = lower value): 0.902
- normalized growth (locus YDR052C, strain DBF4, stronger effect = lower value): 0.981
- normalized growth (locus YDR054C, strain cdc34, stronger effect = lower value): 0.96
- normalized growth (locus YDR226W, strain ADK1, stronger effect = lower value): 0.979
- normalized growth (locus YDR477W, strain SNF1, stronger effect = lower value): 0.911
- normalized growth (locus YER123W, strain YCK3, stronger effect = lower value): 0.876
- normalized growth (locus YER133W, strain GLC7, stronger effect = lower value): 0.917
- normalized growth (locus YFL009W, strain cdc4, stronger effect = lower value): 0.974
- normalized growth (locus YFL029C, strain CAK1, stronger effect = lower value): 0.969
- normalized growth (locus YFR003C, strain YPI1, stronger effect = lower value): 0.97
- normalized growth (locus YFR019W, strain FAB1, stronger effect = lower value): 0.936
- normalized growth (locus YFR028C, strain CDC14, stronger effect = lower value): 0.969
- normalized growth (locus YGR040W, strain KSS1, stronger effect = lower value): 0.887
- normalized growth (locus YGR052W, strain FMP48, stronger effect = lower value): 0.949
- normalized growth (locus YGR092W, strain DBF2, stronger effect = lower value): 0.874
- normalized growth [1]: 0.899
- normalized growth [2]: 0.888
- normalized growth (locus YHR082C, strain KSP1, stronger effect = lower value): 0.96
- normalized growth (locus YHR205W, strain SCH9, stronger effect = lower value): 0.864
- normalized growth (locus YIL147C, strain SLN1, stronger effect = lower value): 0.974
- normalized growth [3]: 0.903
- normalized growth (locus YJL128C, strain PBS2, stronger effect = lower value): 0.955
- normalized growth (locus YJL157C, strain FAR1, stronger effect = lower value): 0.879
- normalized growth (locus YJR016C, strain ILV3, stronger effect = lower value): 0.978
- normalized growth (locus YJR066W, strain TOR1 (second series), stronger effect = lower value): 0.795
- normalized growth [4]: 0.963
- normalized growth (locus YKL048C, strain ELM1, stronger effect = lower value): 0.936
- normalized growth (locus YKL067W, strain YNK1, stronger effect = lower value): 0.907
- normalized growth (locus YKL101W, strain HSL1, stronger effect = lower value): 0.902
- normalized growth (locus YKL193C, strain SDS22, stronger effect = lower value): 0.974
- normalized growth (locus YKL203C, strain TOR2, stronger effect = lower value): 0.954
- normalized growth [5]: 0.734 (active)
- normalized growth (locus YLR133W, strain CKI1, stronger effect = lower value): 0.896
- normalized growth (locus YLR403W, strain SFP1, stronger effect = lower value): 0.86
- normalized growth (locus YML070W, strain DAK1, stronger effect = lower value): 0.849
- normalized growth (locus YMR001C, strain CDC5, stronger effect = lower value): 0.97
- normalized growth (locus YMR205C, strain PFK2 (second series), stronger effect = lower value): 0.917
- normalized growth (locus YMR277W, strain FCP1, stronger effect = lower value): 0.966
- normalized growth (locus YNL006W, strain LST8, stronger effect = lower value): 0.984
- normalized growth (locus YNL020C, strain ARK1, stronger effect = lower value): 0.905
- normalized growth (locus YNL161W, strain CBK1, stronger effect = lower value): 0.968
- normalized growth [6]: 0.903
- normalized growth (locus YNL207W, strain RIO2, stronger effect = lower value): 0.965
- normalized growth (locus YNL222W, strain SSU72, stronger effect = lower value): 0.984
- normalized growth (locus YNL307C, strain MCK1 (second series), stronger effect = lower value): 0.899
- normalized growth (locus YOL078W, strain AVO1, stronger effect = lower value): 0.975
- normalized growth (locus YOL136C, strain PFK27, stronger effect = lower value): 0.849
- normalized growth (locus YOR061W, strain CKA2, stronger effect = lower value): 0.9
- normalized growth (locus YOR119C, strain RIO1, stronger effect = lower value): 0.961
- normalized growth [7]: 0.84
- normalized growth (locus YOR329C, strain SCD5, stronger effect = lower value): 0.974
- normalized growth (locus YPL031C, strain PHO85, stronger effect = lower value): 0.909
- normalized growth (locus YPL153C, strain RAD53, stronger effect = lower value): 0.896
- normalized growth (locus YPL204W, strain HRR25, stronger effect = lower value): 0.897
- normalized growth (locus YPL209C, strain IPL1, stronger effect = lower value): 0.966
- normalized growth [8]: 0.806 (active)
- normalized growth (locus YPR025C, strain CCL1, stronger effect = lower value): 0.977
- normalized growth (locus YPR106W, strain ISR1, stronger effect = lower value): 0.964
- normalized growth (locus YPR111W, strain DBF20, stronger effect = lower value): 0.961
- normalized growth (strain NNK1, stronger effect = lower value): 0.963
- normalized growth (strain TSCII, stronger effect = lower value): 0.961
